Cdc42 wt: changes GTP binding to wildtype human Cdc42; P60953; GST-Cdc42 beads, Bodipy-GTP binding, flow cytometry; actives lie on both sides; percent activity (GTP binding), % at 10 µM; actives 0.2% (n = 190,000);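 active = percent activity GTP binding at least 20 points away from the 100% baseline, either down as inhibitor or up as activator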;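 note: median bead fluorescence of bound Bodipy-FL-GTP at 100 nM; below 100% means less GTP binding so inhibitor and above means activator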
Target sequence (P60953 whole entry, looked up): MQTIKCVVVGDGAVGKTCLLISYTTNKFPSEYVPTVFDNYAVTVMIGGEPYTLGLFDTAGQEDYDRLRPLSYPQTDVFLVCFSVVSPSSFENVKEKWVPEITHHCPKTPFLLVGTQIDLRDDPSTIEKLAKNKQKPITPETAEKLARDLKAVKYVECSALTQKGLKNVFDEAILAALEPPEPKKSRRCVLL
Rac1 mut GTP: human Rac1 activated mutant GTP binding change. percent activity (GTP binding), % at 10 µM. GST-Rac1 activated beads, fluorescent GTP binding, flow cytometry; actives lie on both sides; 100% means binding = to untreated wells. actives 0.11% (n = 190,000). AID 764;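 active = GTP binding at least 20 percentage points away from the 100% baseline, in either direction, so actives lie on both sides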
Rab7 wt GTP bind: dog Rab7 wildtype GTP binding, inhibitors and activators | GTP binding activity (percent of control), % at 10 µM | actives 0.055% (n = 190,000) | AID 758 | GST-Rab7 beads, fluorescent GTP binding, flow cytometry; actives lie on both sides; untreated = 100%, excess cold GTP = 0%;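 active = fluorescent GTP binding to Rab7 beads changed by at least 20 points from the 100% baseline, either direction, mostly lower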;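 note: median green fluorescence of bound Bodipy-FL-GTP per Rab7 bead population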
HRas wt GTP: changes GTP binding to wildtype human HRas. P01112. GTP binding activity, % at 10 µM. actives 0.14% (n = 190,000). AID 759. GST-Ras wt beads, Bodipy-FL-GTP binding, flow cytometry; actives lie on both sides;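 active = GTP binding activity at least 20% away from the 100% baseline, either lowered as inhibitor or raised as activator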
Target sequence (P01112 whole entry, looked up): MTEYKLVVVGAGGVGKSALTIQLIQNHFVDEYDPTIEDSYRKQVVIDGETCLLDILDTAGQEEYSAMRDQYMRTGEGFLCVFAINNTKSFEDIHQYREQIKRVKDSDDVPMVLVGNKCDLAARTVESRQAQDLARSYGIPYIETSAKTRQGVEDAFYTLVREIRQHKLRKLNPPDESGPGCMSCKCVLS
Rac1 wt modul: modulators of human Rac1 wildtype GTP binding; AID 757; P63000; GTP binding activity (% of control), % at 10 µM; GST-Rac1 beads, fluorescent GTP binding, flow cytometry; actives lie on both sides; 0 = cold GTP competed, 100 = untreated; actives 0.27% (n = 190,000);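 active = GTP binding activity at least 20 points away from the 100% control level, either lower or higher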
Rab2 wt GTP: changes GTP binding to wildtype dog Rab2A, up or down; P61105; GST-Rab2 wt beads, Bodipy-GTP binding, flow cytometry; GTP binding activity, % at 10 µM; actives 0.19% (n = 190,000);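 active = GTP binding activity at least 20 points away from 100%, either lowered or raised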
A number is an active result; - = inactive; ? = inconclusive; . = no result given; [ ] = remark or other dose. A selection: hits, their analogues and other compounds. The true share with any hit is near 0.37%.

SMILES	Cdc42 wt	Rac1 mut GTP	Rab7 wt GTP bind	HRas wt GTP	Rac1 wt modul	Rab2 wt GTP
O=C(N/N=C/c1ccc([N+](=O)[O-])o1)c1cn(-c2ccccc2)nc1-c1ccc(Cl)cc1	-	-	-	-	79	-
Cc1ccc(C)c(NC(NC(=O)c2ccccn2)C(Cl)(Cl)Cl)c1 (stereo unspecified)	-	-	-	-	-	-
O=C1CC(c2ccc(F)cc2)Sc2ccccc2N1 (stereo unspecified)	-	-	-	-	129[activator]	-
CCOc1ccc(C2C(C(=O)O)CCC(=O)N2C2CCCCC2)cc1 (stereo unspecified)	72	73	74	72	71	73
COc1ccnc(N=CNOCc2cccc(C(F)(F)F)c2)c1C#N	-	-	-	-	-	-
Cc1ccc(NC(=O)CSc2nnc(/N=C/N(C)C)s2)cc1	-	-	-	-	-	-
N#CC(C#N)=C1C=CC=CN1/C(=C\c1ccccc1Cl)C(=O)c1ccccc1	78	-	-	-	-	-
CC1=Nn2c(nnc2-c2ccco2)SC1	-	-	-	-	-	-
COc1cccc(Nc2c(F)c(F)c(F)c(F)c2C(=O)O)c1	123[activator]	-	-	-	131[activator]	-
CCOC(=O)Cc1nn[nH]n1	-	-	-	-	-	-
Cc1ccccc1C(=O)Nc1cccc(C(=O)N/N=C/c2cc(Cl)cc([N+](=O)[O-])c2O)c1	76.0	74.0	-	-	-	77.0
Oc1ccc(/C=N/NC(=S)N/N=C/c2ccc(O)cc2)cc1	-	-	-	-	71	-
CC(C)(C)c1cc(C(=O)NCCN2CCCC2)cc(C(C)(C)C)c1	-	-	-	-	-	-
COC(=O)CN(C#N)c1nc(NC(C)C)nc(NC(C)C)n1	-	-	-	-	-	-
CCOC(=O)Cn1nnnc1C(CC)N(Cc1cccs1)Cc1cc2cc(C)ccc2[nH]c1=O (stereo unspecified)	-	-	-	-	-	-
COc1ccc(C(=O)N/C(=C\c2cccc([N+](=O)[O-])c2)C(=O)Nc2cccc(C(=O)O)c2)cc1	62	-	-	69	64	60
COc1ccc(-c2nnc(CSc3nc4ccccc4c(=O)n3C)o2)cc1OC	-	-	-	-	120[activator]	-
Cc1ccc(-c2csc3nc4c5ccccc5c(NCCCN(C)C)nn4c(=O)c23)cc1	72	-	-	73	79	77
O=C(COc1ccccc1)N/N=C/c1ccc2c(c1)OCO2	-	-	-	-	-	-
Oc1ccc(C2=Nn3c(nnc3-c3ccco3)SC2)cc1O	49	65	70	47	51	47
COc1ccc2nc(SCC(=O)NCC(F)(F)F)[nH]c2c1	-	-	-	-	-	-
Cc1ccc(OCc2cnc(Cl)s2)c(C)c1	-	-	-	-	-	-
Cc1cc(NC(=O)Cn2nc([N+](=O)[O-])c(Br)c2C)no1	-	-	-	-	-	-
O=C(Nc1sc2c(c1C(=O)O)CCCCC2)c1ccccc1	78	77	-	-	-	-
NS(=O)(=O)c1ccc(N2N=C(c3ccccc3)CC2c2ccccc2)cc1 (stereo unspecified)	71.0	-	-	-	-	-
SMILES	Cdc42 wt	Rac1 mut GTP	Rab7 wt GTP bind	HRas wt GTP	Rac1 wt modul	Rab2 wt GTP
Cc1ccc(-c2cn3cccc(C)c3n2)cc1	-	-	120[activator]	-	-	-
O=S1(=O)N=C(N(CCO)/N=C/C=C/c2ccccc2)c2ccccc21	79	-	-	70	61	72
CC(C)C(NCc1c(Cl)cccc1Cl)C(=O)O (stereo unspecified)	-	-	-	-	124[activator]	-
CCN1/C(=C/C=C/C=C/c2sc3ccccc3[n+]2CC)Sc2ccccc21	63	?	.	51	-	57
CCC(SC1=N/C(=C/c2ccccc2)C(=O)N1c1ccccc1)C(=O)Nc1cc(C)on1 (stereo unspecified)	-	-	-	-	-	-
CCCC(=O)Nc1sc2c(c1C(=O)Nc1ccccn1)CCCC2	-	-	-	-	-	-
Cn1nnnc1SCc1ccc(C(=O)Nc2nccs2)cc1	75	-	-	73	71	72
c1ccc(-c2csc(-n3cccn3)n2)cc1	-	-	-	-	-	-
CCOC(=O)Cn1nnnc1C(C(C)C)N(Cc1cccs1)Cc1cc2cc(C)ccc2[nH]c1=O (stereo unspecified)	75	-	-	-	-	-
COc1ccc(-n2cccc2/C=C2/NC(=O)N(c3cccc(Cl)c3)C2=O)cc1	-	-	-	-	-	-
O=C(O)C1=C[C@@H](c2ccccc2)C[C@@H](OCc2ccc(CO)cc2)O1	-	-	-	-	-	-
CN(C)S(=O)(=O)c1ccc(Cl)c(NC(=O)c2ccncc2)c1	-	-	-	-	-	-
CCN1CC(c2ccccc2)C(c2ccc(Cl)cc2)=N1 (stereo unspecified)	-	-	-	-	-	-
COc1ccc(NC(=O)/C(=C/c2cccnc2)NC(=O)c2cccs2)cc1	-	-	-	-	-	-
Cc1cc(-c2n[nH]c(=S)n2/N=C/c2cc([N+](=O)[O-])ccc2Cl)n[nH]1	-	-	-	77	71	74
CCN(CC)S(=O)(=O)c1ccc2oc(C(=O)N3CCc4ccccc4C3)c(C)c2c1	-	-	-	-	128[activator]	-
O=C(Nc1ccc2nc(-c3cccs3)[nH]c2c1)c1cccs1	75	-	-	75	76	77
Cc1cccn2cc(-c3ccc(Cl)cc3)nc12	-	-	-	-	-	-
CCOC(=O)c1c(C)n(C)c2ccc(OC)c([N+](=O)[O-])c12	-	-	-	-	-	-
Cc1cc(Nc2n[nH]c(N)c2C#N)ccc1F	-	-	-	-	-	-
Cc1c(C(O)CN2CCN(Cc3ccc4c(c3)OCO4)CC2)c2ccccc2n1C (stereo unspecified)	-	-	-	-	-	-
O=C(Nc1ccc(S(=O)(=O)N2CCCC2)cc1)c1cccs1	-	-	-	-	-	-
N#CCc1c(C#N)c(N)nc(N2CCN(S(=O)(=O)c3ccccc3)CC2)c1C#N	-	-	-	-	-	-

Screening results (PubChem)
